Results: PubChem BioAssay (Tox21)
“And” between values parts separate entries of the source, which are not always exact repeats. Equal values may be shown once. Records with an inconclusive call do not appear. A call without a number means that no potency is given here. Some compounds were tested as several samples or in several runs, with calls that do not always agree. The source made the active and inactive calls. Unless noted, calls follow the shape of the dose curve; as a rule, active = well fitted curve in the direction sought with a large enough effect in the repeat runs; inconclusive = weak or mixed curves; inactive = no such curve, though single readings can be large; an effect the other way counts as inactive or inconclusive.

Key:
[1] = qHTS assay to test for compound auto fluorescence at 535 nm (green) in HEK293 cells (AID 720680)
[2] = qHTS assay to test for compound auto fluorescence at 460 nm (blue) in HEK293 cell free culture (AID 720681)
Summary of the method: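 Blue fluorescence (Ex 405/Em 460 nm, triamterene-equivalent) was read immediately after pin transfer of compound or DMSO into medium (DMEM, 10% FBS) without cells.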

[3] = qHTS assay to test for compound auto fluorescence at 535 nm (green) in HEK293 cell free culture (AID 720682)
Summary of the method: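 Intrinsic compound fluorescence is measured in culture medium containing 10% FBS, with excitation at 485 nm and detection at 535 nm, referenced to fluorescein.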

[4] = qHTS assay to test for compound auto fluorescence at 590 nm (red) in HEK293 cell free culture (AID 720683)
Summary of the method: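 Red-channel autofluorescence of compounds in culture medium (DMEM, 10% FBS), no cells, measured at 540/590 nm. Rose Bengal sodium is the reference fluorophore for equivalence.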

[5] = qHTS assay to test for compound auto fluorescence at 590 nm (red) in HepG2 cell free culture (AID 720684)
Summary of the method: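 Plate contents were MEM with 10% FBS plus test compound or DMSO, no cells. Fluorescence was recorded with 540 nm excitation and 590 nm emission.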

[6] = qHTS assay to test for compound auto fluorescence at 460 nm (blue) in HepG2 cell free culture (AID 720685)
Summary of the method: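 Compound (23 nL) or DMSO pinned into cell-free MEM with 10% FBS; blue fluorescence read at 405/460 nm excitation/emission, expressed as auto-fluorescence equivalency to triamterene.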

[7] = qHTS assay to test for compound auto fluorescence at 535 nm (green) in HepG2 cell free culture (AID 720686)
[8] = qHTS assay to test for compound auto fluorescence at 460 nm (blue) in HepG2 cells (AID 720687)
Summary of the method: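 Blue-channel autofluorescence (Ex/Em 405/460 nm, triamterene-equivalent) was measured after 1 hr compound exposure at 37 C, 5% CO2. Cells were HepG2, plated overnight at 37 C in MEM plus 10% FBS.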

[9] = molecular target: Glucocorticoid receptor (Homo sapiens) (UniProt P04150); test: qHTS assay to identify small molecule agonists of the glucocorticoid receptor (GR) signaling pathway (AID 720691; active = well fitted activation curve with a large enough effect in the signal ratio in the repeat runs, not every such curve was filed as active; the % refers to the signal ratio); conditions: GR-bla HeLa, beta-lactamase reporter ratio, 18 h; activation: at 62.4 µM (top of the series)
Summary of the method: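 Beta-lactamase reporter activity, read as fluorescence intensity, was measured in GR-bla HeLa cells exposed to compounds for 18 h at 37 C and then loaded with LiveBLAzer B/G FRET substrate for 2 h at room temperature.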

[10] = molecular target: Glucocorticoid receptor (Homo sapiens) (UniProt P04150); test: qHTS assay to identify small molecule antagonists of the glucocorticoid receptor (GR) signaling pathway (AID 720692; active = well fitted inhibition curve with a large enough effect in the signal ratio in the repeat runs, not every such curve was filed as active; the % refers to the signal ratio; also: potency is read from the fitted curve at half-maximal effect)
Summary of the method: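 Fluorescence from cleaved LiveBLAzer B/G FRET substrate reports GRE-driven beta-lactamase in HeLa cells; compounds are tested against 5 nM dexamethasone (final) over 18 h at 37 C, substrate incubation 2 h at room temperature.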

[11] = qHTS assay for identifying genotoxic compounds that show differential cytotoxicity against isogenic chicken DT40 cell lines with known DNA damage response pathways - wild type cell line (AID 743012); also: nearly all actives have a fitted effect of over 60% in size; also: potency is read from the fitted curve at half-maximal effect
Summary of the method: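 Quantitative HTS on parental DT40 cells: 40 h compound treatment at 37 C/5% CO2, with viability then determined by CellTiter-Glo luminescence. Values serve as the DNA repair-proficient reference for differential cytotoxicity.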

[12] = qHTS assay for identifying genotoxic compounds that show differential cytotoxicity against isogenic chicken DT40 cell lines with known DNA damage response pathways - Rev3 mutant cell line (AID 743014); also: nearly all actives have a fitted effect of over 55% in size; also: potency is read from the fitted curve at half-maximal effect
[13] = qHTS assay for identifying genotoxic compounds that show differential cytotoxicity against isogenic chicken DT40 cell lines with known DNA damage response pathways - Rad54/Ku70 mutant cell line (AID 743015); also: nearly all actives have a fitted effect of over 60% in size; also: potency is read from the fitted curve at half-maximal effect
[14] = qHTS assay to identify small molecule antagonists of the glucocorticoid receptor (GR) signaling pathway - cell viability counter screen (AID 720693); also: nearly all actives have a fitted effect of over 55% in size; also: potency is read from the fitted curve at half-maximal effect
[15] = qHTS assay to identify small molecule antagonists of the androgen receptor (AR) signaling pathway - cell viability counter screen (AID 743033; also: nearly all actives have a fitted effect of over 45% in size; also: potency is read from the fitted curve at half-maximal effect)
[16] = molecular target: Androgen receptor (Homo sapiens) (UniProt P10275); test: qHTS assay to identify small molecule agonists of the androgen receptor (AR) signaling pathway using the MDA cell line (AID 743040; also: nearly all actives have a fitted effect of over 20% in size)
Summary of the method: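 After a 5 h incubation at 37C and 0% CO2, MDA-kb2 reporter cells were dosed with compounds in DMSO and kept 16 h under the same conditions. Luciferase activity was then read as luminescence with ONE-Glo.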

[17] = qHTS assay to identify small molecule antagonists of the androgen receptor (AR) signaling pathway using the MDA cell line - cell viability counter screen (AID 743041; also: nearly all actives have a fitted effect of over 45% in size)
Summary of the method: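 R1881-driven MDA-kb2 AR-luc cells, 3,000/well, were dosed with library compounds for 16 h; cell health came from CellTiter-Fluor fluorescence in the reporter wells.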

[18] = molecular target: Androgen receptor (Homo sapiens) (UniProt P10275); test: qHTS assay to identify small molecule antagonists of the androgen receptor (AR) signaling pathway using the MDA cell line (AID 743042; also: nearly all actives have a fitted effect of over 55% in size; also: potency is read from the fitted curve at half-maximal effect)
Summary of the method: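 Antagonist mode: compounds plus R1881 agonist added to MDA-kb2 AR-luc cells, incubated 16 h at 37C. Luciferase reporter luminescence quantified, with multiplexed CellTiter-Fluor readout for cell viability.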

[19] = molecular target: Androgen receptor (Homo sapiens) (UniProt P10275); test: qHTS assay to identify small molecule agonists of the androgen receptor (AR) signaling pathway (AID 743036; active = well fitted activation curve with a large enough effect in the signal ratio in the repeat runs, with a control signal flat, not every such curve was filed as active; the % refers to the signal ratio)
Summary of the method: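 Agonist activity was scored by beta-lactamase reporter fluorescence in stably transfected HEK293 cells exposed to compounds for 16 h at 37C and 5% CO2. Substrate loading took 2 h at room temperature.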

Androgen receptor (Homo sapiens), sequence (P10275 whole entry, looked up): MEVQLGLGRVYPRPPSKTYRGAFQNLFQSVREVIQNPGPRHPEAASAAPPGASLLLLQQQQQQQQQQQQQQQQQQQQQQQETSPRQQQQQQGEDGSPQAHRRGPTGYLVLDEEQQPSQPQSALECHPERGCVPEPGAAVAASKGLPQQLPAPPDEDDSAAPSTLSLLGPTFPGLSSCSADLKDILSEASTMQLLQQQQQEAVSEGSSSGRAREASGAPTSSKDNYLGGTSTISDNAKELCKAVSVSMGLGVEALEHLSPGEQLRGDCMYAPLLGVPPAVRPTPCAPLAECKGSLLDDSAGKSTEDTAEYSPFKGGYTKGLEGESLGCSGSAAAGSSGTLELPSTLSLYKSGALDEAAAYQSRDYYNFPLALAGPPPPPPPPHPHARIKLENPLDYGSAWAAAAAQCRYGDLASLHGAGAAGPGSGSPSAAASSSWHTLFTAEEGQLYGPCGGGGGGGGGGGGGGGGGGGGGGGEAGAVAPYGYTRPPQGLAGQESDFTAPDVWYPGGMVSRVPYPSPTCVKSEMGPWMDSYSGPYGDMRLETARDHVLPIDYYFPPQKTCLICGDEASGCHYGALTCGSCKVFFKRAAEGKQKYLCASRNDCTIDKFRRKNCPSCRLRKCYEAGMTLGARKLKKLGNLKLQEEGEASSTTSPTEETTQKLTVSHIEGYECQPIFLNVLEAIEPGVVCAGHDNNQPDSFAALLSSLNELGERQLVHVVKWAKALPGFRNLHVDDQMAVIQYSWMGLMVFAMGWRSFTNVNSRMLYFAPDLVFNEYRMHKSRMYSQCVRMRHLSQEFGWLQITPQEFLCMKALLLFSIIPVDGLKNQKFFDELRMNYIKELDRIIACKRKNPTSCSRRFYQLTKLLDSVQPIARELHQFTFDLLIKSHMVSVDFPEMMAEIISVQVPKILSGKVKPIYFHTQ
Glucocorticoid receptor (Homo sapiens), sequence (P04150 whole entry, looked up): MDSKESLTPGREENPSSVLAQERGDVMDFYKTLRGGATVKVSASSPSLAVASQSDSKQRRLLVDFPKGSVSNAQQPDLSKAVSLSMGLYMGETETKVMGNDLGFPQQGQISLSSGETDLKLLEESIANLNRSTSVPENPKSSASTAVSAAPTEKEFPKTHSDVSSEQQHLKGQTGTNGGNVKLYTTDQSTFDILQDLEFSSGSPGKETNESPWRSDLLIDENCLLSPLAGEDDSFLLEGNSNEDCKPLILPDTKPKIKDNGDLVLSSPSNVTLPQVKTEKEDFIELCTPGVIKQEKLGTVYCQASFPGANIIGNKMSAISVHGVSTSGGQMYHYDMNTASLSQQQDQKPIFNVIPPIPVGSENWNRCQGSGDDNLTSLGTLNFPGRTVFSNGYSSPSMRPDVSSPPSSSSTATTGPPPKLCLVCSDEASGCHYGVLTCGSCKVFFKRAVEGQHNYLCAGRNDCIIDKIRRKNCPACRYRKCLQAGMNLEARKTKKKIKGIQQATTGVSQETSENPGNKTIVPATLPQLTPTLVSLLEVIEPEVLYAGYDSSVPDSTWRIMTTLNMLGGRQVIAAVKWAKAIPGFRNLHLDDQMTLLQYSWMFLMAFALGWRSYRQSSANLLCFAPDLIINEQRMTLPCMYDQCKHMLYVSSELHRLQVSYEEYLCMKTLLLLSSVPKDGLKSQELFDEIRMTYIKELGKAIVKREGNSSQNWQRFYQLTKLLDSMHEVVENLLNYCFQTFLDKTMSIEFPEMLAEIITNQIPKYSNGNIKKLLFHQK

| Compound | outcome [1] | Potency [2] | outcome [3] | outcome [4] | outcome [5] | Potency [6] | Potency [7] | Potency [8] | Potency [9] | Potency [10] | Potency [11] | Potency [12] | Potency [13] | Potency [14] | Potency [15] | Potency [16] | Potency [17] | Potency [18] | Potency [19] |
| --- | --- | --- | --- | --- | --- | --- | --- | --- | --- | --- | --- | --- | --- | --- | --- | --- | --- | --- | --- |
| CCCCC/C=C\C=C\C(=O)OCC | inactive | inactive | inactive | inactive | inactive | inactive | inactive | inactive | inactive | 45.5 µM (active) | 12.7 µM (active) | 16 µM (active) | 12.7 µM (active) |  |  |  |  |  |  |
| COc1ccc(/C=C/C(=O)Nc2ccccc2C(=O)O)cc1OC | inactive | inactive | inactive | inactive | inactive | inactive | inactive | inactive | inactive |  | inactive |  |  | inactive | inactive | inactive | inactive | inactive |  |
| CC(=O)NC[C@H]1CN(c2ccc(N3CCOCC3)c(F)c2)C(=O)O1 | inactive | inactive | inactive | inactive | inactive | inactive | inactive | inactive | inactive | inactive |  |  |  | inactive | inactive |  | inactive |  |  |
| SC1CCCCC1 | inactive | inactive | inactive | inactive | inactive | inactive | inactive | inactive | inactive |  | inactive | inactive | inactive |  | inactive |  | inactive |  |  |
| O=C1CCC(c2ccccc2)(C2CCN(Cc3ccccc3)CC2)C(=O)N1 (stereo not drawn) | inactive | inactive | inactive | inactive | inactive | inactive | inactive | inactive | inactive |  |  | inactive |  | inactive | inactive |  | inactive |  |  |
| C=CC1=C(C(=O)O)N2C(=O)[C@@H](NC(=O)/C(=N/OCC(=O)O)c3csc(N)n3)[C@H]2SC1 (stereo in doubt) | inactive | inactive | inactive | inactive | inactive | inactive | inactive | inactive |  |  | inactive |  | inactive | inactive | inactive |  | inactive |  |  |
| CN1CCN(CCCN2c3ccccc3Sc3ccc(Cl)cc32)CC1 | inactive | inactive | inactive | inactive | inactive | inactive | inactive | inactive |  |  | 5.96 µM (active) | 7.5 µM (active) | 8.41 µM (active) | 23.9 µM (active) | 23.9 µM (active) |  |  |  |  |
| CN(C)CCOc1ccc(/C(=C(/CCCl)c2ccccc2)c2ccccc2)cc1 | inactive | inactive | inactive | inactive | inactive | inactive | inactive | inactive |  |  | 11.9 µM (active) and 5.1 µM (active) | 2.66 µM (active) and 1.44 µM (active) | 9.44 µM (active) and 2.03 µM (active) | inactive | 16.3 µM (active) |  | inactive | inactive and 57.2 µM (active) |  |
| CC1(C)S[C@@H]2[C@H](N3C(=O)C(c4ccccc4)NC3(C)C)C(=O)N2[C@H]1C(=O)O (stereo partly drawn) | inactive | inactive | inactive | inactive | inactive | inactive | inactive | inactive |  |  | inactive |  | inactive | inactive | inactive |  | inactive |  |  |
| c1ccc2c(c1)OCC(CN1CCCCC1)O2 (stereo not drawn) | inactive | inactive | inactive | inactive | inactive | inactive | inactive | inactive |  |  | inactive |  |  | inactive | inactive |  | inactive | inactive |  |
| CN(C)CCc1c[nH]c2ccc(Cn3cncn3)cc12 | inactive | inactive | inactive | inactive | inactive | inactive | inactive | inactive |  |  | inactive | inactive | inactive | inactive | inactive | inactive | inactive | inactive | inactive |
| CCC1OC(=O)C[C@@H](O)[C@H](C)[C@@H](O[C@@H]2O[C@H](C)C[C@H](N(C)C)[C@H]2O)[C@@H](CC=O)C[C@@H](C)C(=O)/C=C/[C@]2(C)OC2C1C (stereo partly drawn) | inactive | inactive | inactive | inactive | inactive | inactive | inactive | inactive |  |  | 11.9 µM (active) and 4.73 µM (active) | 21.1 µM (active) and 8.41 µM (active) | 16.8 µM (active) and 7.5 µM (active) | inactive | inactive | inactive | inactive | 26.6 µM (active) and 23.7 µM (active) | inactive |
| CC12CCC(C1)C(C)(C)C2=O (stereo not drawn) | inactive | inactive | inactive | inactive | inactive | inactive | inactive | inactive |  |  | inactive | inactive | inactive | inactive |  | inactive | inactive | inactive | inactive |
| CC[C@H]1OC(=O)C[C@@H](O)[C@H](C)[C@@H](O[C@@H]2O[C@H](C)[C@@H](O[C@H]3C[C@@](C)(O)[C@@H](O)[C@H](C)O3)[C@H](N(C)C)[C@H]2O)[C@@H](CC=O)C[C@@H](C)C(=O)/C=C/C(C)=C/[C@@H]1CO[C@@H]1O[C@H](C)[C@@H](O)[C@@H](OC)[C@H]1OC | inactive | inactive | inactive | inactive | inactive | inactive | inactive | inactive |  |  | inactive | inactive |  | inactive |  |  | inactive |  |  |
| CC[C@H](C)C(=O)O[C@H]1CCC=C2C=C[C@H](C)[C@H](CC[C@@H]3C[C@@H](O)CC(=O)O3)[C@H]21 | inactive | inactive | inactive | inactive | inactive | inactive | inactive | inactive |  |  | 2.98 µM (active) | 2.37 µM (active) | 11.9 µM (active) | inactive |  | inactive | inactive | inactive | inactive |
